Compound activity as filed in PubChem BioAssay.
A selection: hits, their analogues and other compounds. The true share with any hit is near 8%.
LASV entry inh = blocks Lassa virus binding to or entry into cells; Potency, µM (doses to about 37.9 µM), inactives show top-dose activity change, negative = inhibition, actives largely listed as inhibitors; actives 1.2% (n = 300,000); Lassa virus pseudotype entry inhibition, cell reporter; AID 540256; calls by dose curve; tested in HEK293 cells; also: potency is read from the fitted curve at half-maximal effect; % is scaled to controls: 0 for no effect and ±100 for the full control effect; nearly all actives have a fitted effect of over 50% in size
Marburg entry inh = blocks Marburg virus binding to or entry into cells; Potency, µM (highest dose often 37.8 µM), inactives show top-dose activity change, negative = inhibition, actives largely listed as inhibitors; actives 1.8% (n = 300,000); Marburg virus pseudotyped entry inhibition, cell reporter; AID 540276; calls by dose curve; tested in HEK293 cells; also: potency is read from the fitted curve at half-maximal effect; % is scaled to controls: 0 for no effect and ±100 for the full control effect
SARS PLP yeast = SARS-CoV PLP inhibition in yeast. Potency, µM (doses to about 32.9 µM), without a hit: at the highest dose activity, positive = growth rescue, actives largely listed as activators. S. cerevisiae expressing SARS-CoV PLpro, growth rescue. AID 485353. actives 0.19% (n = 330,000); calls by dose curve; also: potency is read from the fitted curve at half-maximal effect; 0% is about no effect; nearly all actives have a fitted effect of over 55% in size
FMDV inh = blocks foot and mouth disease virus; FMDV antiviral cell-based qHTS; actives 1.2% (n = 410,000); Potency, µM (series often up to 57.9 µM), for the others: at the highest dose activity change, negative = inhibition, hits mostly inhibitors; calls by dose curve; tested in HEK293T cells; also: read-out not given here; potency is read from the fitted curve at half-maximal effect; % is scaled to controls: 0 for no effect and ±100 for the full control effect; nearly all actives have a fitted effect of over 45% in size
HCMV inh = human cytomegalovirus inhibition; HFF cells, HCMV-luciferase reporter, 72 h; stronger effect = lower value; activity change, negative = inhibition, % at 57.5 µM; actives 4.5% (n = 410,000); AID 1259415; in the data active = activity change below about -60%; inconclusive = no clear call, values can overlap the other calls; inactive = above about -39%; also: % is scaled to controls: 0 for no effect and ±100 for the full control effect
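Steps: HFFs plated, 16 h 37C; compounds added; HCMV-luciferase added to MOI 1 PFU/cell; 72 h 37C; OneGlo reagent, 5 min room temperature; luminescence read, normalized to controls.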
HCV inh = blocks hepatitis C virus; Huh7.5.1 HCVcc-Cre infection, luciferase reporter, 44 h; Potency, µM (titrated, usually from 41.8 µM), without a hit: top-dose activity change, negative = inhibition, usual class: inhibitors; actives 3.4% (n = 340,000); active = well fitted inhibition curve with a large enough effect; inconclusive = small, poorly fitted or top-dose-only effect, or another doubt; inactive = no such curve, though single readings can be large or run the other way; also: potency is read from the fitted curve at half-maximal effect; % is scaled to controls: 0 for no effect and ±100 for the full control effect
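A cell-based infection assay in which seeded cells (1,000 per well) receive test compound after 4 h, are inoculated with HCVcc-Cre at approximately 0.5 moi, and are incubated 44 h before luminescence detection.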
Active calls of the source: *; ? = inconclusive; / = not tested or not shown; + = active, no number; [ ] = dose if it differs, or a comment.

SMILES | LASV entry inh | Marburg entry inh | SARS PLP yeast | FMDV inh | HCMV inh | HCV inh
Clc1ccc2c(N/N=C/c3cccnc3)ccnc2c1 | ? | ? | -3% | 5% | ? | -21%
CC(=O)c1ccc(OCCCC(=O)Nc2ccc(Cl)c(S(=O)(=O)N3CCOCC3)c2)cc1 | / | / | / | 16µM* | -79* | 2.5µM*
O=c1c2ccccc2nc(/C=C/c2ccc(Br)cc2)n1CCO | ? | ? | / | -22% | -37 | -10%
CCC(C(=O)Nc1ccc(C(C)=O)cc1)n1c(C)c2cnn(-c3ccccc3)c(=O)c2c1C (centres undefined) | -1%[46.1 µM] | -8%[46.1 µM] | / | -20% | -3 | /
O=C(CSc1nc2ccccc2nc1Cc1ccccc1)Nc1ccc2c(c1)OCO2 | 28%[46.1 µM] | / | / | 22% | 0 | /
Cc1ccc2c(=O)cc(C(=O)N(Cc3ccccc3Cl)C3CCS(=O)(=O)C3)oc2c1 (centres undefined) | -4%[46.1 µM] | ? | / | -18% | 10 | /
CCN(CC)CCN(C(=O)c1ccc2c(c1)OCCO2)c1nc2ccc(C)cc2s1 | ? | ? | 16% | -12% | 27 | ?
O=C1CN(S(=O)(=O)c2ccccc2)CC(=O)N1CCc1ccccc1 | 7% | -3% | 0% | -14% | -24 | 2%
Cc1ccc(S(=O)(=O)/C(C#N)=C/c2ccccc2OCc2ccccc2)cc1 | ? | ? | 9% | 12% | -69* | 21%
COC1C(CO)OC(n2c3c(Cl)cccc3c3c4c(c5c6cccc(Cl)c6[nH]c5c32)C(=O)NC4=O)C(O)C1O (centres undefined) | ? | ? | / | -19% | -98* | ?
Cc1ccc(/C(=C\CN2CCCC2)c2ccccn2)cc1 | ? | 11µM* | -2% | -18% | 24 | -11%
O=C(CCN1C(=O)c2ccccc2S1(=O)=O)Nc1cc(Cl)ccc1Cl | 1% | 5% | -3% | -13% | -30 | ?
COc1cc(/C=C2\CC(C(C)(C)C)C/C(=C\c3cc(OC)c(OC)c(OC)c3)C2=O)cc(OC)c1OC (centres undefined) | / | / | 0% | 14µM* | -98* | 2.5µM*
O=c1c2ccccc2sn1-c1ccc(Cl)cc1Cl | / | / | / | -23% | -95* | /
COc1cccc(/C=C2/CCC(CN(C)C)C2=O)c1 (centres undefined) | 13µM* | 11µM* | / | 25µM* | -87* | ?
CC/C(=N/Nc1cccc(Cl)c1)c1cnnc(SC)n1 | ? | 3% | 20% | -23% | -15 | ?
CC(Oc1ccc2c(c1)c1ccnc3c4ccccc4c(=O)n2c13)C(=O)NCCN1CCOCC1 (centres undefined) | / | / | -10% | -25% | -90* | 11µM*
COc1ccccc1CNC(=O)[C@H](C)NC(=O)C1CCN(C(=O)[C@@H]2CCCN2C(=O)OC(C)(C)C)CC1 | / | / | -6% | 6% | 24 | 32%
C[C@@H]1CN([C@@H](C)CO)C(=O)c2cc(NS(=O)(=O)c3ccc(F)cc3)ccc2O[C@@H](C)CCCCO[C@H]1CN(C)C(=O)NC1CCCCC1 | / | / | / | -24% | -86* | /
CC1CCCC(C)N1C(=C(Cl)Cl)C(=C1SCCS1)[N+](=O)[O-] (centres undefined) | -5% | ? | -7% | 59% | -69* | ?
O=C(N/N=C/c1ccc(-c2ccc(S(=O)(=O)Nc3ncccn3)cc2)o1)c1cc2ccccc2cc1O | -30% | ? | 8% | 2% | -101* | -9%
O=C(Nc1nnc(-c2ccncc2)o1)c1ccc(Br)s1 | ? | 8.9µM* | -5% | 84% | -13 | ?
COc1ccccc1CNc1nc(NCc2ccc(NC(C)=O)cc2)c2sccc2n1 | / | / | / | -25% | -8 | /
COc1cc2c(cc1NC(=O)c1ccc(C)c([N+](=O)[O-])c1)oc1ccccc12 | -3% | ? | 14% | -15% | 87 | ?
Cc1ccc(Cn2cc(C(=O)c3ccc(F)cc3)c(=O)c3cc4c(cc32)OCO4)cc1 | ? | -10%[46.1 µM] | / | -7% | 8 | /
SMILES | LASV entry inh | Marburg entry inh | SARS PLP yeast | FMDV inh | HCMV inh | HCV inh
O=C(NCc1ccc2c(c1)OCO2)c1ccncc1 | ? | 29% | 16µM* | 3% | 7 | 25%
COc1ccc(OC)c(-c2csc(NC(=O)Cc3cc(OC)c(OC)c(OC)c3)n2)c1 | -11% | ? | 4% | ? | -37 | 11µM*
CC1CCc2[nH]c3ccc(C(=O)N(C)CC(=O)Nc4ccccc4C(F)(F)F)cc3c2C1 (centres undefined) | ? | ? | ? | -3% | -88* | -22%
CN1C(=O)c2cccc(NCCCCCCN3C(=O)c4ccccc4C3=O)c2C1=O | -2% | 15% | -5% | 13µM* | 31 | 6%
CCCCC1(CCCC)C(=O)NC(=Nc2cccc(C)c2)NC1=O | -2% | 14% | -11% | -23% | -61* | ?
COc1ccccc1-c1nc2ccccc2nc1-c1ccccc1 | ? | ? | -47% | 0% | -63* | -19%
COc1ccc(OC)c(CC(=O)Nc2cc(S(=O)(=O)N3CCCCC3)ccc2C)c1 | / | / | 0% | -5% | -29 | ?
COCCNC(=O)Cc1c(C)c2c(cc(C)c3c(C)coc32)oc1=O | / | / | 0% | 6% | 12 | 3%
Cc1cc(/C=C(/C#N)C(=O)O)c(C)n1CCC(C)C | 8% | 15% | -12% | 8% | -68* | 12%
O=C(CSc1cn(CCNC(=O)c2cccs2)c2ccccc12)NCc1ccccc1 | / | -3% | 14% | -20% | -33 | 11µM*
CC(=O)N1CCC(=NNc2ccnc3cc(Cl)ccc23)CC1 | -6%[46.1 µM] | -3%[46.1 µM] | -6% | 5% | ? | -17%
COc1cc(NC(=O)C2=C(N3CCOCC3)/C(=C\c3ccc(Cl)cc3Cl)CC2)cc(OC)c1OC | ? | ? | -13% | 14µM* | 25 | ?
CC(C)c1ccccc1OCC(=O)Nc1ccc2[nH]ncc2c1 | ? | -6%[46.1 µM] | -10% | -5% | ? | 22µM*
COC(=O)C1CCN(c2nc(CN(C)C3CCOC3)nc3cc(OC)c(OC)cc23)CC1 (centres undefined) | / | / | / | -3% | / | /
CC1CCc2[nH]c3ccc(C(=O)N(C)CC(=O)Nc4ccccc4Cl)cc3c2C1 (centres undefined) | -27% | -26% | -6% | -1% | -8 | ?
CCOC(=O)NC(=O)/C(C#N)=N\Nc1ccc(Cl)cc1 | 10% | 6%[46.1 µM] | -1% | -2% | -8 | 1%
COc1ccc(N2CCN(CCCn3c(=S)[nH]c4ccccc4c3=O)CC2)cc1 | / | / | 1% | 1% | -72* | ?
COC(=O)c1ccc(Oc2cc(C)nc(-n3nc(C)cc3C)n2)cc1 | -29% | ? | -5% | -26% | -76* | ?
Cc1cc(C)c(C2=CC(=O)C[C@H](c3ccc4c(c3)OCO4)C2)c(C)c1 | / | 1% | 0% | 0% | -61* | -13%
CC(C)c1c(C(=O)NCCN2CCOCC2)cnn1-c1nccc(-c2ccco2)n1 | / | / | / | 1% | / | /
CC(C)N1CCC(N2CCN(C/C=C/c3ccc(F)cc3)CC2CCO)CC1 (centres undefined) | ? | ? | 1% | -10% | 12 | 10µM*
CCN(CC)S(=O)(=O)c1ccc(NC(=O)c2ccc(NS(C)(=O)=O)cc2)cc1 | -23% | 8% | 1% | -18% | -30 | ?
CSc1ccc(CN(C)C(=O)C23CC4CC(CC(Cl)(C4)C2)C3)cc1 | 0%[46.1 µM] | -28%[46.1 µM] | -18% | -8% | -12 | -23%
CCCc1nnc(SCC(=O)NC2CCCC2)n1CCOC | 23%[46.1 µM] | 12%[46.1 µM] | 22% | -5% | 3 | -1%
COC(=O)c1ccc(C2C=C(c3ccc(Cl)cc3)Nc3nc4ccccc4n32)cc1 (centres undefined) | ? | / | / | -34% | 29 | /
CCCc1nnc(SCC(=O)N2CCCC2)n1CC1CCCO1 (centres undefined) | 0% | 12% | -3% | -5% | -8 | 5%
CN(C)Cc1ccccc1-c1nc(NC2CC2)c2ccccc2n1 | / | / | / | 12% | / | /
COc1ccc(C(CNC(=O)c2cccc(S(=O)(=O)Nc3ccc(C)cc3)c2)N2CCCCC2)cc1 (centres undefined) | ? | ? | / | 5% | 14 | 3.2µM*
